The text below walks through data of PubChem BioAssay (NCATS).

The structures appear in SMILES notation. Results filed as inconclusive are left out. Where a call stands in place of a potency, no number is given. Calls of active or inactive are those of the source. The call rests on the fitted dose curve; in most records, active means well fitted inhibition curve with a large enough effect; inconclusive means small, poorly fitted or top-dose-only effect; inactive means no such curve, though single readings can be large or run the other way.

Cytochrome P450 3A7 (Homo sapiens), sequence (P24462 whole entry, looked up): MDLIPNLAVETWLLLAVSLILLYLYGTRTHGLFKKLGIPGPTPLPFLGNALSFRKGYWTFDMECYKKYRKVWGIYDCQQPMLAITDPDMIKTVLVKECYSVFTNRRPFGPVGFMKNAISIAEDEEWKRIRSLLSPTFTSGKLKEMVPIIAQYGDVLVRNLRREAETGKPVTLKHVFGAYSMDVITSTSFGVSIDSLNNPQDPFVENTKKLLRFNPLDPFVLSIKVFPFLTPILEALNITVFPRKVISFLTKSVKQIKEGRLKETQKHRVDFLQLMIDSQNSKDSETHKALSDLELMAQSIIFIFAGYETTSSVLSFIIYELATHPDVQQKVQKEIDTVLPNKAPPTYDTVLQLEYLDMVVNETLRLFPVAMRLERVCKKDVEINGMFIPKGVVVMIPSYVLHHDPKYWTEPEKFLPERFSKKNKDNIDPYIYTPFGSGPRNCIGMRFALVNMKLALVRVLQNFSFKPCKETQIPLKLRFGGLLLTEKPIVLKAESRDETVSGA

This assay has as its target Cytochrome P450 3A7 (Homo sapiens) (UniProt P24462). Kind of assay: Cytochrome P450 family 3 subfamily A member 7 (CYP3A7) small molecule antagonists: luciferase biochemical qHTS assay (AID 1963596). Further: nearly all actives have a fitted effect of over 40% in size. To be noted: P450-Glo CYP3A7 enzyme luminescence, 1 h; series mostly up to 57.4 µM. In short, it runs like this: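 Luminescence read-out (relative luminescence units) after 20 min with detection reagent, which stops the reaction. Enzyme, proluciferin substrate and compound preincubated 10 min, RT; NADPH regeneration system then started 1 h reaction. Ketoconazole as positive control.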
On the technique in general: In qHTS, concentration-response curves come from the screen itself.
With `CCOc1cc(C(=O)Nc2ccc(Cl)c(-c3nc4ccccc4[nH]3)c2)cc(OCC)c1OCC`, the Potency result is “inactive”.

For `CC(C)c1noc(N2CCC(COc3ccc(-c4ccc(S(C)(=O)=O)cc4)nc3)CC2)n1`, the Potency entry is “inactive”.

As to `CS(=O)(=O)c1ccc([C@@H](O)[C@@H](CO)NC(=O)C(Cl)Cl)cc1`, the Potency result was “inactive”.

On to `COc1cc(C)nc(-n2nc(C)cc2OC)n1`, for which the Potency result is “inactive”.

Consider `CCOC(=O)N1CCN([N+]([O-])=NOc2ccc([N+](=O)[O-])cc2C#N)CC1`, for which the Potency result is “inactive”.

Consider `CCN(CC)C(=O)C1CN2CCc3cc(OC)c(OC)cc3C2CC1OC(C)=O` (configuration not stated), for which the Potency entry was “inactive”.

Take `COC(=O)N[C@@H](C)CNc1nccc(-c2cn(C(C)C)nc2-c2cc(Cl)cc(NS(C)(=O)=O)c2F)n1`: the Potency result is “inactive”.

Take `CN1CCN(c2c(F)cc3c(=O)c(C(=O)O)cn4c3c2SCC4)CC1`: the Potency entry is “inactive”.

Consider `CCNC(=O)Nc1ccc(Oc2ncnc(N)c2C=NOC)cc1Cl`, for which the Potency result is “inactive”.

Take `O=c1c(O)c(-c2ccc(O)cc2O)oc2cc(O)cc(O)c12`: the Potency result is “inactive”.

As to `O=C(NC[C@H](O)CN1CCc2ccccc2C1)c1cc(NC2COC2)ncn1`, the Potency result is “inactive”.

On to `CCN(CC)CC#CCOC(=O)C(O)(c1ccccc1)C1CCCCC1` (configuration not stated), for which the Potency result was “inactive”.

Consider `CNC(=O)c1ccc(-c2cnc3ncc(Cc4ccc5ncccc5c4)n3n2)cc1F`, for which the Potency result was “inactive”.

With `COc1ccc(CCN2CCN(CCCc3ccccc3)CC2)cc1OC`, the Potency entry is “inactive”.

As for `COc1c(N2C[C@@H]3CCCN[C@H]3C2)c(F)cc2c(=O)c(C(=O)O)cn(C3CC3)c12`, the Potency entry was “inactive”.

For `CC(S)C(=O)NCC(=O)O` (configuration not stated), the Potency result is “inactive”.

On to `CS(=O)(=O)OCCCCOS(C)(=O)=O`, for which the Potency result was “inactive”.
